# Values joined by “and” are separate entries in the source; they are usually repeats but may differ in a detail not shown here. Equal entries are not always repeated. This is part of a sample that, as a whole, favours compounds with a hit. Of some 83,000 tested, about 20% had one in any assay.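 In brief: 96-well plates, 48 h treatment, single concentration, percent growth endpoint.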 Active and inactive are the calls of the source. How the source made its calls: active means growth percent below 10; inactive means the rest.
# Tests used:
# Assay in all cases: NCI-60 one-dose screen, 48 h (100 = growth as untreated, 0 = no growth, -100 = all killed)
# [1] = system: NCI-H23 lung; conditions: 10 µM unless noted
# [2] = system: NCI-H226 lung; conditions: 10 µM unless noted
# [3] = system: NCI-H322M lung; conditions: 10 µM unless noted
# [4] = system: HOP-62 NSCLC; conditions: 10 µM unless noted
# [5] = system: NCI-H460 lung; conditions: 10 µM unless noted
# [6] = system: HOP-92 NSCLC; conditions: 10 µM
# [7] = system: NCI-H522 lung; conditions: 10 µM
# [8] = system: A549/ATCC NSCLC; conditions: 10 µM unless noted
# [9] = system: 786-0 renal; conditions: 10 µM unless noted
# [10] = system: COLO 205 colon; conditions: 10 µM unless noted
# [11] = system: DU-145 prostate; conditions: 10 µM unless noted
# [12] = system: K-562 leukemia; conditions: 10 µM unless noted
# [13] = system: MALME-3M melanoma; conditions: 10 µM unless noted
# [14] = system: MDA-MB-231 breast; conditions: 10 µM unless noted
# [15] = system: RXF 393 renal; conditions: 10 µM unless noted
# [16] = system: SF-268 CNS; conditions: 10 µM unless noted
# [17] = system: SF-295 CNS; conditions: 10 µM unless noted
# [18] = system: SF-539 CNS; conditions: 10 µM unless noted
# [19] = system: UACC-257 melanoma; conditions: 10 µM unless noted
# [20] = system: M14 melanoma; conditions: 10 µM unless noted
Structure (SMILES),growth [1],growth [2],growth [3],growth [4],growth [5],growth [6],growth [7],growth [8],growth [9],growth [10],growth [11],growth [12],growth [13],growth [14],growth [15],growth [16],growth [17],growth [18],growth [19],growth [20]
Nc1cc(N)c(N)cc1N,-66% (active),93.9% (inactive),107% (inactive),58.3% (inactive),96.8% (inactive),115% (inactive),-80.9% (active),88.1% (inactive),51.7% (inactive),95.7% (inactive),109% (inactive),9.58% (active),62% (inactive),89.6% (inactive),51.3% (inactive),74.2% (inactive),87.8% (inactive),-3.2% (active),-46.4% (active),–
c1ccc2c(c1)OC1OC2Oc2ccccc21,98.3% (inactive),94.3% (inactive),104% (inactive),98.8% (inactive),99.4% (inactive),101% (inactive),87% (inactive),96.9% (inactive),100% (inactive),107% (inactive),113% (inactive),96.1% (inactive),113% (inactive),114% (inactive),97.1% (inactive),99.3% (inactive),115% (inactive),106% (inactive),101% (inactive),–
Cc1cc(-c2ccc(N=Nc3ccc4c(S(=O)(=O)O)cc(S(=O)(=O)O)c(N)c4c3O)c(C)c2)ccc1N=Nc1ccc2c(S(=O)(=O)O)cc(S(=O)(=O)O)c(N)c2c1O,81.7% (inactive),89.2% (inactive),119% (inactive),95.7% (inactive),111% (inactive),67.1% (inactive),85.6% (inactive),92.7% (inactive),101% (inactive),111% (inactive),105% (inactive),90.8% (inactive),107% (inactive),110% (inactive),101% (inactive),102% (inactive),93.7% (inactive),90.8% (inactive),105% (inactive),118% (inactive)
CCCCCCCCCCCCCCCCC(C(=O)O)C(O)(CC(=O)O)C(=O)O (stereo not drawn),105% (inactive) and -38.2% (active),107% (inactive) and -23.4% (active),120% (inactive) and 20% (inactive),102% (inactive) and -2.31% (active),105% (inactive) and 4.08% (active),112% (inactive) and -1.67% (active),90% (inactive) and -32.5% (active),106% (inactive) and 12.6% (inactive),99.7% (inactive) and 0.749% (active),114% (inactive) and -53.4% (active),124% (inactive) and -1.43% (active),90.9% (inactive) and 1.15% (active),108% (inactive) and -8.6% (active),126% (inactive) and 14.1% (inactive),98.4% (inactive) and 9.56% (active),116% (inactive) and 10% (inactive),15.4% (inactive),109% (inactive) and -20.3% (active),115% (inactive) and 18.2% (inactive),102% (inactive) and -34.8% (active)
COc1ccc(C(=O)CC(c2ccccc2)C(C#N)c2ccccc2)cc1 (stereo not drawn),88.4% (inactive),81.1% (inactive),103% (inactive),98.3% (inactive),92.8% (inactive),67.8% (inactive),69.5% (inactive),74.2% (inactive),90% (inactive),110% (inactive),92.2% (inactive),80.7% (inactive),97.2% (inactive),81% (inactive),99.5% (inactive),86.3% (inactive),96.3% (inactive),97.7% (inactive),87.7% (inactive),88% (inactive)
O=C(O)/C=C\C(=O)Nc1cccc2ccccc12,106% (inactive) and 91.4% (inactive),90.6% (inactive) and 107% (inactive),105% (inactive) and 117% (inactive),96% (inactive) and 104% (inactive),101% (inactive) and 111% (inactive),115% (inactive),79.3% (inactive) and 100% (inactive),99.9% (inactive) and 105% (inactive),113% (inactive) and 111% (inactive),95.4% (inactive) and 108% (inactive),109% (inactive) and 123% (inactive),110% (inactive) and 94% (inactive),116% (inactive) and 119% (inactive),85.1% (inactive) and 107% (inactive),113% (inactive) and 132% (inactive),78.6% (inactive) and 107% (inactive),117% (inactive) and 104% (inactive),89.2% (inactive) and 110% (inactive),95.1% (inactive) and 101% (inactive),99.6% (inactive) and 96.8% (inactive)
CN(C)CC1CCCCCC(CN(C)C)C1=O (stereo not drawn),97.2% (inactive),91.4% (inactive),116% (inactive),113% (inactive),106% (inactive),73.2% (inactive),-42.8% (active),106% (inactive),89.6% (inactive),-80.9% (active),16.3% (inactive),0.401% (active),-29.8% (active),86.2% (inactive),-5.99% (active),97% (inactive),76.8% (inactive),113% (inactive),53.1% (inactive),77.4% (inactive)
NC1CCC(C(=O)O)CC1 (stereo not drawn),111% (inactive) and 108% (inactive),104% (inactive) and 99.6% (inactive),117% (inactive) and 105% (inactive),100% (inactive) and 91.2% (inactive),98.9% (inactive) and 104% (inactive),83.3% (inactive) and 91.7% (inactive),97.4% (inactive) and 96% (inactive),107% (inactive) and 108% (inactive),102% (inactive) and 103% (inactive),105% (inactive) and 107% (inactive),108% (inactive) and 115% (inactive),107% (inactive) and 109% (inactive),115% (inactive) and 106% (inactive),97.3% (inactive) and 113% (inactive),112% (inactive) and 106% (inactive),105% (inactive),106% (inactive) and 110% (inactive),98.9% (inactive) and 102% (inactive),107% (inactive) and 113% (inactive),96.5% (inactive) and 99.3% (inactive)
CCCCNc1ccc(Nc2ccccc2)cc1,41.7% (inactive),73.3% (inactive),98.3% (inactive),106% (inactive),76.7% (inactive),63.7% (inactive),31.2% (inactive),70.1% (inactive),92.9% (inactive),85% (inactive),84% (inactive),48.9% (inactive),54.8% (inactive),64.4% (inactive),83.9% (inactive),110% (inactive),56.3% (inactive),83.8% (inactive),62.7% (inactive),87.5% (inactive)
CCc1cc(C)cc(O)c1,107% (inactive),99.4% (inactive),105% (inactive),106% (inactive),110% (inactive),91.7% (inactive),90.1% (inactive),108% (inactive),104% (inactive),116% (inactive),122% (inactive),100% (inactive),112% (inactive),112% (inactive),94.4% (inactive),124% (inactive),116% (inactive),128% (inactive),96.1% (inactive),103% (inactive)
O=C1OC(c2ccccc2)=N/C1=C\c1ccccc1,99.8% (inactive),90.9% (inactive),96.2% (inactive),99.6% (inactive),103% (inactive),88.7% (inactive),108% (inactive),95.6% (inactive),95.9% (inactive),113% (inactive),113% (inactive),104% (inactive),86.4% (inactive),111% (inactive),106% (inactive),103% (inactive),99% (inactive),99.5% (inactive),96.5% (inactive),100% (inactive)
